# Assay results as given in PubChem BioAssay AID588726 (The Scripps Research Institute Molecular Screening Center, 2011).
# About 8,200 (2.3%) of roughly 360,000 compounds were called active. No stated cut-off is given here; in the data, active means inhibition above about 27%; inactive means the rest. This excerpt belongs to a sample that is enriched for actives.
# Biological target: Fructose-bisphosphate aldolase (Mycobacterium tuberculosis (strain ATCC 25618 / H37Rv)) (UniProt P9WQA3)
# Assay: Mtb FBA enzyme inhibitors, primary screen, biochemical, fluorescence, strain H37Rv (AID 588726);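 further: 0% = vehicle and 100% = reference inhibitor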
# Conditions: purified M. tuberculosis FBA, fluorescence read-out, at 1 µM, hits give high values
# Fructose-bisphosphate aldolase (Mycobacterium tuberculosis (strain ATCC 25618 / H37Rv)), sequence (P9WQA3 whole entry, looked up): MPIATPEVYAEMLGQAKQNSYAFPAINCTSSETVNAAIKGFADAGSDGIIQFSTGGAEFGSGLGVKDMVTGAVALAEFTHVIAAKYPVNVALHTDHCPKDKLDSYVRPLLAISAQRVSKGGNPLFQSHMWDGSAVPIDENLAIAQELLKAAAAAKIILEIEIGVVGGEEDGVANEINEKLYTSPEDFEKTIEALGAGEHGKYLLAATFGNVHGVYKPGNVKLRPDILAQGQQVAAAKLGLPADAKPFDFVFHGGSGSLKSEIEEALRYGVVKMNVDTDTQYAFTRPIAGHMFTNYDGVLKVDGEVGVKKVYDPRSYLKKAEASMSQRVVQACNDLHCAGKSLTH
row,Compound,inhibition
1,COc1ccc(CCNC(=O)CCC(=O)NC2CCCCC2)cc1OC,0.12% (inactive)
2,COc1ccc(C(=O)NC2CCN(C(=O)Nc3ccc(F)cc3)CC2)cc1,-0.69% (inactive)
3,Cc1nc2nc(COc3ccccc3)[nH]n2c(=O)c1C,0.07% (inactive)
4,COc1ccc(N(C(=O)c2snc(C(N)=O)c2N)C(C(=O)NC2CCCC2)c2ccc(C)o2)c(OC)c1 (stereo unspecified),2.34% (inactive)
5,COc1ccc(CCNc2ncnc3c2nnn3Cc2ccccc2)cc1,0.68% (inactive)
6,CC(OC(=O)c1ccccc1NCCO)C(=O)Nc1ccnn1C(C)C (stereo unspecified),92% (active)
7,CCOC(=O)COc1nc(C)cc(C(F)(F)F)c1C#N,75.7% (active)
8,CSc1ccc(/C=N/N2CCN(Cc3ccccc3Cl)CC2)cc1,-4.01% (inactive)
9,CC(=O)c1nn(-c2cccc(C(F)(F)F)c2)c(=O)[nH]c1=O,2.77% (inactive)
10,Cc1cc(C)c(-c2c(O)c3ccccc3n(C)c2=O)c(C)c1,62.7% (active)
11,COCCNC(=O)C1CCN(S(=O)(=O)c2ccc3c(c2)OCCO3)CC1,-1.67% (inactive)
12,Cc1cc(C)c2nc3nc(C)cc(C)c3c(N)c2c1,42.9% (active)
13,Cc1cc(NC(=O)/C=C/C(=O)N(CC(=O)NC2CCCC2)c2ccc(F)cc2)no1,-1.71% (inactive)
14,Cc1cc(C(=O)OCC(=O)Nc2ccc(F)c(F)c2)c(C)o1,0.1% (inactive)
15,O=C(NCCN1CCOCC1)c1cc(Sc2cccc(Cl)c2)nc2ccccc12,-0.13% (inactive)
16,CC1CCCCN1C(=O)CCS(=O)(=O)Cc1ccccc1 (stereo unspecified),-0.22% (inactive)
17,COc1ccc(-n2c(C)cc(C(=O)CN3C(=O)NC4(CCc5ccccc54)C3=O)c2C)cc1 (stereo unspecified),1% (inactive)
18,CC(C)c1ccc(S(=O)(=O)N2CCN(C(=O)c3ccc(N4CCCC4)c([N+](=O)[O-])c3)CC2)cc1,-2.26% (inactive)
19,CCc1nc2c(OCCOc3ccccc3)cccn2c1N(C)C(=O)c1ccc(OC)cc1,1.06% (inactive)
20,Cc1ccc(S(=O)(=O)N(C)c2nc3ccccc3n3c(C(C)C)nnc23)cc1,-0.15% (inactive)
21,CC(C)(C)OC(=O)C[C@@H]1C/C=C\C[C@H](CC(=O)N[C@@H](CO)Cc2ccccc2)C(=O)N[C@H](Cc2ccccc2)COC1=O,3.41% (inactive)
22,CSCCC(NS(=O)(=O)c1ccc(C)cc1)C(=O)N1CCCC1 (stereo unspecified),-1.91% (inactive)
23,CCOc1ccc(C2C3=C(CCCC3=O)N(CC(=O)O)C3=C2C(=O)CCC3)cc1,39.2% (active)

row,Compound,inhibition
1,S=c1[nH]nc(Nc2ccccc2)s1,3.65% (inactive)
2,CCn1ncc(C2=NOC(C(=O)N3CCN(c4ccccc4)CC3)C2)c1C (stereo unspecified),0.67% (inactive)
3,COc1ccc(Cc2cc(-c3ccc(F)cc3)n[nH]c2=O)cc1,-0.22% (inactive)
4,O=C(N/C(=C\c1ccc([N+](=O)[O-])cc1)C(=O)N1CCOCC1)c1cccc(Br)c1,-1.01% (inactive)
5,Cc1ccc(S(=O)(=O)c2c(N)n(C)c3nc4ccccc4nc23)cc1,195% (active)
6,Cc1ccc2nc(-c3cccnc3)c(NC3CCCC3)n2c1,2.23% (inactive)
7,Cc1ccccc1NC(=O)c1ccc(COc2ccc3c(C)cc(=O)oc3c2)cc1,11.9% (inactive)
8,CC(NCCc1ccc(S(N)(=O)=O)cc1)C(=O)NCc1ccccc1 (stereo unspecified),0.46% (inactive)
9,COc1cc(C2OC(c3cc(OC)c(OC)c(OC)c3)C(C)C2C)cc(OC)c1OC (stereo unspecified),-1.3% (inactive)
10,O=C(Cc1ccccc1)N1N=C(c2ccncc2)CC1(O)C(F)(F)F (stereo unspecified),-4.28% (inactive)
11,Clc1ccc(-c2nc3ccccn3c2CN2CCSCC2)cc1,0.24% (inactive)
12,COc1ccc(N2C(=O)C3CCCN3C2c2cccs2)cc1 (stereo unspecified),1.46% (inactive)
13,O=C1CC(c2cccc(Br)c2)C2=C(CCCC2=O)N1 (stereo unspecified),11.8% (inactive)
14,CS(=O)(=O)N(Cc1ccccc1Cl)c1ccc(C(=O)NCc2cccnc2)cc1,-3.74% (inactive)
15,CCOc1c2ccc(C(=O)NCc3ccc4c(c3)OCO4)cc2nn1C,50.2% (active)
16,CCCCCC(=O)Nc1ccc(S(=O)(=O)Nc2ccc(Cl)nn2)cc1,-0.48% (inactive)
17,COc1cccc2oc(CCc3ccccc3)cc(=O)c12,33.4% (active)
18,CN(C)c1ccc(C2Nc3ccccc3C(=O)N2NS(=O)(=O)c2ccccc2)cc1 (stereo unspecified),-0.05% (inactive)
19,CCC(C)N(C(=O)COC(=O)c1nc(Cl)ccc1Cl)C1CCS(=O)(=O)C1 (stereo unspecified),0.03% (inactive)
20,COC(=O)[C@H]1C[C@H](OC(=O)NCc2ccccc2)[C@@]2(O)CN(S(=O)(=O)c3ccc(C)cc3)CC2[C@H]1C(=O)OC (stereo partly specified),0.56% (inactive)
21,C[C@]1(C(=O)NCCc2c[nH]c3ccccc23)C=C[C@@H](Cc2ccccc2)N1C(=O)c1ccccc1,-0.23% (inactive)
22,Cc1cc(NC(C)C)n2c(nc3ccccc32)c1C#N,41.7% (active)
23,Cc1nc2nc[nH]n2c(=O)c1C/C=C/c1ccccc1,-4.22% (inactive)
